Many of the other results were omitted from the sample, so hits are more common in it than they were.
NOMO-1 viab: NOMO-1 AML cell viability reduction, primary screen, STK33 inhibitor project, CellTiter-Glo luminescence | NOMO-1 AML viability, 72 h | inhibition, % (test concentration not listed) | hit rate 7.5% among 37,000; in the data active = inhibition above about 80%; inconclusive = no clear call, values can overlap the other calls
PD-1 reversal: activators reversing PD-1 mediated T-cell inhibition, primary screen, luminescence, primary human CD4 T cells, PD-L1 beads; AID 2316, 2010; activation, % (test concentration not listed); CellTiter-Glo 96 h; 29,000 tested, under 10 active; call rule not given here;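 also: 0% = median vehicle wells and 100% = positive control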
YB-1 expr inh: inhibitors of YB-1 gene expression, primary screen, cell-based, fluorescence | U2OS, qRT-PCR YB-1 vs CDIP delta delta Cp, 16 h; stronger effect = higher value; zero = DMSO, each unit about twofold | delta delta Cp (YB-1 minus CDIP) (test concentration not listed) | hit rate 0.37% among 30,000;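 active = delta delta Cp rounded down to an integer at or above 3, about 3 SD of DMSO wells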;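 also: higher means less YB-1 transcript or more CDIP transcript relative to DMSO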
U2OS ROS induce: ROS inducers in U2OS cancer cells, primary screen, cell-based, H2DCF-DA fluorescence. U2OS ROS induction. ROS induction (% of piperlongumine), % at 10 µM. hit rate 2% among 46,000. AID 624156, 2012; in the data active = ROS induction above about 79%, passing the limit was not always enough; inconclusive = no clear call, values can overlap the other calls;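 also: 0% = DMSO vehicle median and 100% = reference compound median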
MITF inhib: inhibitors of MITF, primary screen, MITF inhibitor project, cell-based, luminescence. TRPM1 promoter luciferase, 24 h. inhibition, % (concentration not given with the values). hit rate 0.28% among 37,000; in the data active = inhibition above about 85%; inconclusive = no clear call, values can overlap the other calls; inactive = below about 68%;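 also: human melanocyte line stably carrying TRPM1 promoter luciferase reporter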
* marks the source's active call; other numbers are inactive results; ? = inconclusive; . = not tested or not shown.

SMILES | NOMO-1 viab | PD-1 reversal | YB-1 expr inh | U2OS ROS induce | MITF inhib
CC(=O)N(c1ccc2oc3c(c2c1)CCCC3)S(=O)(=O)c1ccccc1 | . | . | . | 4 | .
C[C@H]1CN([C@@H](C)CO)C(=O)c2cc(NC(=O)Nc3ccccc3)ccc2O[C@H]1CN(C)Cc1ccncc1 | 98* | 1 | 0.39 | -1 | -19
C=CCNC(=O)[C@H]1[C@@H]2C(=O)O[C@@H](c3ccccc3)[C@@H](c3ccccc3)N2[C@@H](c2ccc(OCCO)cc2)[C@]12C(=O)N(C(=O)OCCOC)c1ccc(C#CC3(O)CCCCCC3)cc12 | . | . | 0.14 | 105* | .
CS(=O)(=O)N(Cc1ccccc1)c1ccccc1C(=O)Nc1cccc(Br)c1 | . | . | . | 41 | .
C[C@@H]1CN([C@H](C)CO)C(=O)c2cc(NC(=O)Cc3ccccc3)ccc2O[C@@H]1CN(C)Cc1ccc(C(=O)Nc2ccccc2N)cc1 | 105* | -3 | 0.14 | 13 | -29
Cc1csc2sc(-c3ccnc(SCC(=O)NCc4ccccc4)n3)c(C)c12 | 113* | -2 | 0.26 | 62 | -5
CSc1sc(Cl)c2c1/C(=N\O)CC(C)(C)C2 | 110* | -5 | -0.098 | -14 | 6
CCN(CC)c1ncc2c(NCc3ccccc3)nc(SCc3ccccc3)nc2n1 | 43 | -2 | 0.41 | 129* | 7
C[C@@H]1CCCCO[C@H](CN(C)Cc2ccc(C(F)(F)F)cc2)[C@@H](C)CN([C@H](C)CO)C(=O)c2cc(NC(=O)NC3CCCCC3)ccc2O1 | 94* | -5 | 0.21 | 69 | 13
C[C@H]1CN([C@@H](C)CO)C(=O)c2cccc(NC(=O)c3nc4ccccc4s3)c2O[C@H]1CN(C)Cc1ccc(C(F)(F)F)cc1 | 50 | -3 | 0.087 | 28 | -8
C[C@H]1CN([C@@H](C)CO)C(=O)c2cc(NS(=O)(=O)c3ccc(F)cc3)ccc2O[C@@H]1CN(C)Cc1ccc(C(=O)Nc2ccccc2N)cc1 | 7 | 0 | 0.28 | 12 | -3
Cc1ccc(-c2cc(C(=O)NCCCN3CCOCC3)c3cc(Br)ccc3n2)cc1 | 60 | . | . | . | -26
C[C@@H]1CN([C@@H](C)CO)C(=O)c2cc(NC(=O)Cc3ccccc3)ccc2O[C@@H]1CN(C)Cc1ccccc1 | 25 | . | -0.11 | 8 | 12
COC(=O)c1ccccc1NC(=O)C(C)NS(=O)(=O)c1cc(Cl)ccc1Cl (configuration not stated) | 40 | -2 | . | 7 | 15
COC(=O)c1cc(-c2ccccc2)sc1NC(=O)c1cnccn1 | -1 | 0 | . | 21 | 1
CC(NC(=O)COc1ccccc1C(C)(C)C)c1ccccc1 (configuration not stated) | 115* | 0 | 0.33 | 34 | 13
CC1OC(c2cc3oc(-c4ccccc4)cc(=O)c3c(O)c2O)CC(O)C1O (configuration not stated) | 6 | -2 | 0.031 | 53 | -35
C[C@H]1CN([C@@H](C)CO)C(=O)c2cc(NS(=O)(=O)c3cn(C)cn3)ccc2O[C@@H]1CN(C)Cc1ccncc1 | 22 | 0 | -0.087 | -7 | 6
C[C@@H]1CN([C@@H](C)CO)C(=O)c2cc(NC(=O)Nc3cccc4ccccc34)ccc2O[C@H]1CN(C)S(=O)(=O)c1ccc(Cl)cc1 | 12 | -1 | 0.054 | 12 | 2
CCC(=O)Nc1ccc2c(c1)N(CC)C(C)(C)CC2C (configuration not stated) | 99* | 1 | 0.013 | 11 | 13
C[C@@H]1CN([C@H](C)CO)C(=O)c2cc(NC(=O)CCN3CCOCC3)ccc2O[C@H]1CN(C)S(=O)(=O)c1ccccc1 | -6 | 1 | 20* | -9 | 2
O=C(C(Cc1ccccc1Cl)C(=O)N1CCc2ccccc21)N1CCc2ccccc21 | 40 | 0 | -0.13 | 141* | 11
C[C@H](CO)N1C[C@H](C)[C@H](CN(C)Cc2ccc3c(c2)OCO3)Oc2c(NC(=O)Nc3ccc4c(c3)OCO4)cccc2C1=O | ? | 1 | -0.25 | -2 | -14
CC(c1ccccc1)n1c(OC(=O)N(C)C)nnc1SCC(=O)c1ccc2c(c1)OCCO2 (configuration not stated) | . | . | . | -10 | .
COC(=O)C(CC#Cc1ccc2c(c1)[C@]1(C(=O)N2)[C@H](C(=O)NC[C@H](O)c2ccccc2)[C@H]2C(=O)O[C@H](c3ccccc3)[C@H](c3ccccc3)N2[C@@H]1c1ccccc1OCCO)C(=O)OC | . | . | 0.14 | 113* | .
SMILES | NOMO-1 viab | PD-1 reversal | YB-1 expr inh | U2OS ROS induce | MITF inhib
Cc1noc(C)c1S(=O)(=O)N(C)C[C@H]1Oc2ccc(NC(=O)Nc3ccccc3)cc2CC(=O)N([C@@H](C)CO)C[C@@H]1C | 29 | -1 | -0.31 | 44 | -7
CC(=O)O[C@H]1C(=O)[C@@]2(C)C([C@H](OC(=O)c3ccccc3)[C@]3(O)C[C@H](OC(=O)[C@H](O)[C@@H](NC(=O)c4ccccc4)c4ccccc4)C(C)=C1C3(C)C)[C@]1(OC(C)=O)CO[C@@H]1C[C@@H]2O (some centres not stated) | 98* | -2 | -0.017 | -4 | 19
COc1ccc(C#Cc2ccc3c(c2)[C@]2(C(=O)N3)[C@H](C(=O)N3CCN(c4ncccn4)CC3)[C@H]3C(=O)O[C@H](c4ccccc4)[C@H](c4ccccc4)N3[C@@H]2c2ccccc2OCCO)cc1 | . | . | 0.29 | 28 | .
CCOc1cc([N+](=O)[O-])ccc1NC(=O)CC1Sc2ccccc2NC1=O (configuration not stated) | 110* | -4 | . | 18 | 35
COC(=O)c1ccc(NC(=O)CN(c2ccc(Cl)cc2C)S(C)(=O)=O)cc1 | 5 | 1 | . | -1 | -19
COc1ccc(NC(=O)Nc2ccc3c(c2)CC(=O)N([C@H](C)CO)C[C@@H](C)[C@H](CN(C)Cc2ccc(Cl)c(Cl)c2)O3)cc1 | 85* | . | 0.14 | 21 | 23
Nc1ncnc(Sc2nc3ccccc3s2)c1[N+](=O)[O-] | 114* | -12 | . | 100* | 28
CCn1c(SCC(=O)Nc2ccccc2F)nnc1-c1cccc(N)c1 | -6 | 3 | . | -1 | -2
C=CCNC(=O)[C@@H]1[C@H]2C(=O)O[C@H](c3ccccc3)[C@H](c3ccccc3)N2[C@H](c2ccc(O)cc2)[C@@]12C(=O)Nc1ccc(C#Cc3ccc(OC)cc3)cc12 | . | . | -0.012 | -8 | .
O=C(CSc1nc2c(sc3ccccc32)c(=O)n1CC1CCCO1)c1ccccc1 (configuration not stated) | . | . | . | 112* | .
COC(=O)c1cn(CC(N)=O)c2ccccc12 | -18 | 1 | . | -8 | -7
